This is an account of results in PubChem BioAssay (NCATS).

Molecules are shown by their SMILES. Inconclusive results are not listed. Unmarked numbers belong to inactive results. Calls of active or inactive are those of the source. Calls come from the whole dose curve; as a rule, active = well fitted cell-killing curve with a large enough effect; inconclusive = small, poorly fitted or top-dose-only effect; inactive = no such curve, though single readings can be large or run the other way.

A short description of the first assay: qHTS of pediatric cancer cell lines to identify multiple opportunities for drug repurposing: Primary screen for SK-N-SH cells (AID 1347098).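 For activity change, negative = cytotoxic: DMSO served as neutral control and bortezomib at 2.3 µM as positive control; % is set by controls: 0 for no effect and ±100 for the full control effect.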 Note: nearly all actives have a fitted effect of over 65% in size. Note: potency is the fitted concentration of half-maximal effect. The settings on record: SK-N-SH viability, CellTiter-Glo luminescence, 48 h; series mostly up to 57 µM; activity change, negative = cytotoxic: at the top concentration. The method, boiled down: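 Cells (500-1,000/well) rested 5 h, then received compounds for 48 h; metabolically active cells were measured by CellTiter-Glo luminescence. Final concentrations spanned up to 46 µM (MIPE, 11-point) or 0.59 nM-46 µM (NPC, 8-point) in primary screens, 11-point in follow-ups.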
A general note: Quantitative high-throughput screening tests each substance at several concentrations.
`CC(=O)Nc1ncc([N+](=O)[O-])s1`: the “activity change, negative = cytotoxic” value was 5.74%.
With `NS(=O)(=O)c1cc2c(cc1Cl)NC(CC1CCCC1)NS2(=O)=O` (configuration not stated), the “activity change, negative = cytotoxic” value is -3.61%.
With `Cc1cccc(C)c1NC(=O)c1ccccc1C(=O)O`, the “activity change, negative = cytotoxic” value was -0.0044%.
`CN1CCN(c2cc3c(cc2F)c(=O)c(C(=O)O)cn3-c2ccc(F)cc2)CC1`: the “activity change, negative = cytotoxic” value is -1.48%.
Take `C/C=C/C=N/NC(=O)c1ccncc1`: the “activity change, negative = cytotoxic” value is -0.864%.
Regarding `CC(C)CCCC(C)N` (configuration not stated), the “activity change, negative = cytotoxic” value is -20.8%.
As to `COC(=O)C(c1ccccc1Cl)N1CCc2sccc2C1` (configuration not stated), the “activity change, negative = cytotoxic” value was 10.4%.
Regarding `CCOc1ccccc1C(N)=O`, the Potency is 30.7 µM (active).
Consider `C[N+]1(CC2COC(c3ccccc3)(C3CCCCC3)O2)CCCCC1` (configuration not stated), for which the “activity change, negative = cytotoxic” value is -8.68%.
On the same count and under the same terms, under `CC(=O)OCC(=O)[C@H]1CC[C@H]2[C@@H]3CCC4=CC(=O)CC[C@]4(C)[C@H]3CC[C@]12C` stands 9.22%.
Regarding `CCN1/C(=C/C=C/c2sc3ccccc3[n+]2CC)Sc2ccccc21`, the Potency is 1.89 µM (active).
As for `CCC1NC(=O)c2cc(S(N)(=O)=O)c(Cl)cc2N1` (configuration not stated), the “activity change, negative = cytotoxic” value is -25%.
Turning to `CN(CCCN1c2ccccc2CCc2ccccc21)CC(=O)c1ccc(Cl)cc1`, the “activity change, negative = cytotoxic” value was -27.9%.
For `CC(=O)O[C@]1(C(C)=O)CC[C@H]2[C@@H]3C=C(Cl)C4=CC(=O)CC[C@]4(C)[C@H]3CC[C@@]21C`, the “activity change, negative = cytotoxic” value is -10.7%.
Regarding `CCCN(CCC)S(=O)(=O)c1ccc(C(=O)O)cc1`, the “activity change, negative = cytotoxic” value is -9.12%.
In the case of `CCOc1cc(OCC)c(C(=O)CCC(=O)O)cc1OCC`, the “activity change, negative = cytotoxic” value was 16.4%.
As to `O=C(O)Cc1csc(-c2ccc(Cl)cc2)n1`, the “activity change, negative = cytotoxic” value is -13.2%.

The nature of the next assay: qHTS of pediatric cancer cell lines to identify multiple opportunities for drug repurposing: Primary screen for NB1643 cells (AID 1347099).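 For activity change, negative = cytotoxic: plate controls were DMSO neutral control for no effect and bortezomib positive control for full effect.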 Note: nearly all actives have a fitted effect of over 50% in size. Note: potency is the fitted concentration of half-maximal effect. Conditions: NB1643 neuroblastoma viability, CellTiter-Glo luminescence, 48 h; series mostly up to 46 µM; activity change, negative = cytotoxic: at the top concentration. Summed up:
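Viability was measured as metabolically active cells after 48 hours of treatment, read by CellTiter-Glo luminescence. Compounds were tested at multiple final concentrations, giving concentration-response curves.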
With `CCCCCCCCCCCCCCC[C@H](O)[C@@H](N)CO`, the “activity change, negative = cytotoxic” value was -13.3%.
Still for that read-out and setting: under `CC(C)[N+](C)(C)CC(O)COc1cccc2ccccc12` (configuration not stated) stands -8.46%; under `OCCOCCN1CCN(C2=Nc3ccccc3Sc3ccccc32)CC1`, -2.48%.
As to `O=C1C(CCS(=O)c2ccccc2)C(=O)N(c2ccccc2)N1c1ccccc1` (configuration not stated), the “activity change, negative = cytotoxic” value is 10.8%.
On the same count and under the same terms, under `CN1CCC[C@@H]1CCO[C@](C)(c1ccccc1)c1ccc(Cl)cc1` stands -26.2%; under `CC1CCc2c(N3CCC(O)CC3)c(F)cc3c(=O)c(C(=O)O)cn1c23` (configuration not stated), -25.5%; under `Cc1ncc(CO)c(C=O)c1O`, 2.31%.
In the case of `O=C(Nc1cccc(C2=NCCN2)c1)Nc1cccc(C2=NCCN2)c1`, the “activity change, negative = cytotoxic” value was -7.71% [at 16.1 µM].
With `O=C(NC1CCN(CCc2c[nH]c3ccccc23)CC1)c1ccccc1`, the “activity change, negative = cytotoxic” value is -10%.
`CC(C)n1c(/C=C/[C@@H](O)C[C@@H](O)CC(=O)O)c(-c2ccc(F)cc2)c2ccccc21`: the Potency is 10.6 µM (active).
Turning to `Cc1cc(CC(=O)O)c(C)n1-c1ccc(Cl)cc1`, the “activity change, negative = cytotoxic” value was -10.5%.
With `NS(=O)(=O)c1cc2c(cc1Cl)NC(CC1CCCC1)NS2(=O)=O` (configuration not stated), the “activity change, negative = cytotoxic” value was 8.21%.
The same measure, in the same setting: under `Cc1cccc(C)c1NC(=O)c1ccccc1C(=O)O` stands 0%.
Regarding `C[N+]1(CC2COC(c3ccccc3)(C3CCCCC3)O2)CCCCC1` (configuration not stated), the “activity change, negative = cytotoxic” value is -11.4%.
`CCN1/C(=C/C=C/c2sc3ccccc3[n+]2CC)Sc2ccccc21`: the Potency is 2.91 µM (active).
As to `CN(CCCN1c2ccccc2CCc2ccccc21)CC(=O)c1ccc(Cl)cc1`, the “activity change, negative = cytotoxic” value is -5.12%.
Same read-out and setting: under `CC(=O)O[C@]1(C(C)=O)CC[C@H]2[C@@H]3C=C(Cl)C4=CC(=O)CC[C@]4(C)[C@H]3CC[C@@]21C` stands 0%; under `O=C(O)Cc1csc(-c2ccc(Cl)cc2)n1`, 1.54%.

The next assay is described as follows: qHTS of pediatric cancer cell lines to identify multiple opportunities for drug repurposing: Primary screen for LAN-5 cells (AID 1347100).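 Note: plate controls were DMSO neutral control for no effect and bortezomib positive control for full effect.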 Conditions: LAN-5 neuroblastoma viability, CellTiter-Glo luminescence, 48 h; series mostly up to 46 µM; activity change, negative = cytotoxic: at the top concentration. Summed up: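 Viability after 48 h compound treatment at 37C, 500-1,000 cells/well, read as ATP luminescence with CellTiter-Glo. Primary screens used 11-point (MIPE, 0.78 nM-46 µM) or 8-point (NPC, 0.59 nM-46 µM) final concentrations; follow-up screens used 11-point dilutions.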
Regarding `Cc1c(-c2ccccc2)oc2c(C(=O)OCCN3CCCCC3)cccc2c1=O`, the “activity change, negative = cytotoxic” value is -16.1%.
For `CCN1CCN(C(=O)N[C@@H](C(=O)N[C@@H]2C(=O)N3C(C(=O)O)=C(CSc4nnnn4C)CS[C@H]23)c2ccc(O)cc2)C(=O)C1=O`, the “activity change, negative = cytotoxic” value is -1.97%.
As for `COc1ccc(C(=O)c2ccccc2)c(O)c1`, the “activity change, negative = cytotoxic” value was 20.5%.
With `CC(C)[N+](C)(C)CC(O)COc1cccc2ccccc12` (configuration not stated), the “activity change, negative = cytotoxic” value is -3.39%.
Turning to `OCCOCCN1CCN(C2=Nc3ccccc3Sc3ccccc32)CC1`, the “activity change, negative = cytotoxic” value is -15.7%.
On the same count and under the same terms, under `CCCCCCCCOc1ccc(C(=O)c2ccccc2)c(O)c1` stands 2.66%.
Turning to `O=C1C(CCS(=O)c2ccccc2)C(=O)N(c2ccccc2)N1c1ccccc1` (configuration not stated), the “activity change, negative = cytotoxic” value was 8.6%.
On the same count and under the same terms, under `O=C1OC(CN2CCOCC2)CN1/N=C/c1ccc([N+](=O)[O-])o1` (configuration not stated) stands -15.9%; under `CCCCN=C(N)N=C(N)N`, 20.1%.
On to `CC1CCc2c(N3CCC(O)CC3)c(F)cc3c(=O)c(C(=O)O)cn1c23` (configuration not stated), for which the “activity change, negative = cytotoxic” value is -15.7%.
For `Cc1ncc(CO)c(C=O)c1O`, the “activity change, negative = cytotoxic” value was 3.93%.
On to `COc1ccc2c(c1)c1c3n2CCN(C)C3=NCC1`, for which the “activity change, negative = cytotoxic” value is 1.65%.
Turning to `O=C(Nc1cccc(C2=NCCN2)c1)Nc1cccc(C2=NCCN2)c1`, the “activity change, negative = cytotoxic” value was -13.2% [at 16.1 µM].
Take `O=C(NC1CCN(CCc2c[nH]c3ccccc23)CC1)c1ccccc1`: the “activity change, negative = cytotoxic” value is -17.6%.
As for `CCCCCCCCCCCCCCCC(=O)O`, the “activity change, negative = cytotoxic” value is 30.8%.
As for `CC(C)n1c(/C=C/[C@@H](O)C[C@@H](O)CC(=O)O)c(-c2ccc(F)cc2)c2ccccc21`, the “activity change, negative = cytotoxic” value was 5.71%.
Same read-out and setting: under `CC(=O)Nc1ncc([N+](=O)[O-])s1` stands 15.2%.
Regarding `NS(=O)(=O)c1cc2c(cc1Cl)NC(CC1CCCC1)NS2(=O)=O` (configuration not stated), the “activity change, negative = cytotoxic” value is -2.67%.
As to `Cc1cccc(C)c1NC(=O)c1ccccc1C(=O)O`, the “activity change, negative = cytotoxic” value is 22.3%.
For the compound `CN1CCN(c2cc3c(cc2F)c(=O)c(C(=O)O)cn3-c2ccc(F)cc2)CC1`, the “activity change, negative = cytotoxic” value was -6.77%.
Turning to `C/C=C/C=N/NC(=O)c1ccncc1`, the “activity change, negative = cytotoxic” value was 9.56%.
`CC(C)CCCC(C)N` (configuration not stated): the “activity change, negative = cytotoxic” value is 18%.
With `COC(=O)C(c1ccccc1Cl)N1CCc2sccc2C1` (configuration not stated), the “activity change, negative = cytotoxic” value was 5.74%.
On to `CCOc1ccccc1C(N)=O`, for which the “activity change, negative = cytotoxic” value was 9.99%.
Consider `C[N+]1(CC2COC(c3ccccc3)(C3CCCCC3)O2)CCCCC1` (configuration not stated), for which the “activity change, negative = cytotoxic” value is -21.4%.
On the same count and under the same terms, under `CC(=O)OCC(=O)[C@H]1CC[C@H]2[C@@H]3CCC4=CC(=O)CC[C@]4(C)[C@H]3CC[C@]12C` stands -13.2%.
As to `CCC1NC(=O)c2cc(S(N)(=O)=O)c(Cl)cc2N1` (configuration not stated), the “activity change, negative = cytotoxic” value was 14.2%.
On to `CN(CCCN1c2ccccc2CCc2ccccc21)CC(=O)c1ccc(Cl)cc1`, for which the “activity change, negative = cytotoxic” value was -3.65%.
As for `CC(=O)O[C@]1(C(C)=O)CC[C@H]2[C@@H]3C=C(Cl)C4=CC(=O)CC[C@]4(C)[C@H]3CC[C@@]21C`, the “activity change, negative = cytotoxic” value is -26.3%.
Still for that read-out and setting: under `CCCN(CCC)S(=O)(=O)c1ccc(C(=O)O)cc1` stands 13%; under `CCOc1cc(OCC)c(C(=O)CCC(=O)O)cc1OCC`, 11.7%.
Same read-out and setting: under `O=C(O)Cc1csc(-c2ccc(Cl)cc2)n1` stands 5.45%.
